Assay results taken from PubChem BioAssay AID977607 (Broad Institute, 2014).
Hit rate of the full screen: of about 1,500 compounds, about 460 (31%) were called active. Inconclusive results (about 1%) are left out.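 How the source made its calls: active means curve reaches 40% activation over neutral controls at an AC40 no higher than the top valid tested concentration; inconclusive means no clear call, values can overlap the other calls; inactive means signal moving opposite to the expected increase, and the rest.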 A selection follows. Entries with a potency or affinity are not part of this list.

Test: GLuc-reported insulin release enhancers, glucose-stimulated beta cells – cell-based, INS-1E, Gaussia luciferase, luminescence, cherry-pick, set 2, dose response (AID 977607);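 further: 0% = median of the plate neutral control wells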
Conditions: INS-1E GLuc insulin secretion reporter, 2-3 h, hits give high values; at 35 µM, 100% = signal doubled over neutral wells unless noted

Max activation, inactive:
CCc1nc2n[nH]c(N)c2c2c1CCCC2 65.3%
CCc1cc(=O)oc2c(CNCc3ccc(OC)cc3OC)c(O)c(Cl)cc12 20.4%
COCCNC(=O)c1cc2c(c(-c3cccc(C#Cc4ccc(OC)c(OC)c4)c3)n1)[C@H](CCO)N(S(=O)C(C)(C)C)C2 (some centres undefined) 8.82% [at 11 µM, 100% = signal doubled over neutral wells]
CC(C)(C)c1ccc(S(=O)(=O)N2CC(C(=O)O)Oc3ccc(Cl)cc32)cc1 (centres undefined) -11.3% [at 0.015 µM, 100% = signal doubled over neutral wells]
COc1ccc(C(=O)Nc2nnc(-c3cccs3)s2)cc1 -13.2% [at 0.135 µM, 100% = signal doubled over neutral wells]
Cc1ccccc1C(=O)NC1CCSC1=O (centres undefined) -21.5% [at 0.005 µM, 100% = signal doubled over neutral wells]
CN(C)CCCN(C(=O)CCOc1ccccc1)c1nc2c(F)cccc2s1 -32.2% [at 11 µM, 100% = signal doubled over neutral wells]
OC1(C#Cc2c(-c3ccsc3)sc3ccccc23)CCCCC1 50.8%
Cc1cc(-c2ccccc2)n2nc(N)nc2n1 -24.8% [at 0.046 µM, 100% = signal doubled over neutral wells]
O=c1c2ccccc2nnn1Cc1ccccc1 -23.5% [at 0.42 µM, 100% = signal doubled over neutral wells]
Cc1ccc2nc(N3CCN(C(=O)CCCC(=O)O)CC3)nc(-c3ccccc3)c2c1 12.5% [at 11 µM, 100% = signal doubled over neutral wells]
COC(C)(C)c1cc(C(C)(C)C)nc(N)n1 -18.4% [at 0.005 µM, 100% = signal doubled over neutral wells]
COc1cccc(-n2c(=O)c3ccccc3n(CC(=O)NCC3CCCO3)c2=O)c1 (centres undefined) -15.9% [at 0.015 µM, 100% = signal doubled over neutral wells]
O=C(COc1ccccc1)N(Cc1cccc(F)c1)C1CCS(=O)(=O)C1 (centres undefined) -16.7% [at 3.8 µM, 100% = signal doubled over neutral wells]
CC(Oc1ccc2c3c(c(=O)oc2c1)CCCC3)C(=O)NCc1cccnc1 (centres undefined) 27.7% [at 0.42 µM, 100% = signal doubled over neutral wells]
O=C(COC(=O)c1cccnc1Cl)Nc1cc(S(=O)(=O)N2CCCCCC2)ccc1Cl -32.2%
COc1cc(OC)c(OC)cc1CCC(C)NC(=O)Cc1ccccc1 (centres undefined) 27.7% [at 0.005 µM, 100% = signal doubled over neutral wells]
CCOc1ncccc1C(=O)NC(C)CCc1ccccc1 (centres undefined) 29.7%
C[C@H]1CN=C(N(C)C)N1CC1CCCC1 -12% [at 0.015 µM, 100% = signal doubled over neutral wells]
Cc1ccc(C(=O)N2CCN3C(=O)c4ccccc4C23c2ccccc2)cc1 (centres undefined) -24.9%
CN(Cc1ccccc1)c1nc2c(c(=O)[nH]c(=O)n2C)n1Cc1ccccc1 14.1% [at 11 µM, 100% = signal doubled over neutral wells]
Cn1c(=O)[nH]c(=O)c2c1nc(NC1CCCC1)n2Cc1ccccc1 -12.1% [at 0.0016 µM, 100% = signal doubled over neutral wells]
CCCCCCn1c(SCC(C)C)nc2c1c(=O)[nH]c(=O)n2C 12.8%
C=CCn1c(SCc2ccccc2)nc2c1c(=O)[nH]c(=O)n2C -13.1% [at 0.015 µM, 100% = signal doubled over neutral wells]
O=C(O)C(Cc1ccc(O)cc1)N1C(=O)c2ccccc2C1=O (centres undefined) -22% [at 0.046 µM, 100% = signal doubled over neutral wells]
COc1ccc(CCN(C)C(=O)Cn2c(=O)oc3ccccc32)cc1OC -16.4%
CCOc1ccc2oc(C(=O)N(C)CCc3ccc(OC)c(OC)c3)c(C)c2c1 47.7%
Cc1ccc(Nc2ncnc3sccc23)c(C)c1 -16% [at 0.015 µM, 100% = signal doubled over neutral wells]
CCCCc1c(-c2ccccc2OC)ncn1C(C)c1ccccc1 (centres undefined) 37.1%
CCCCc1c(-c2ccccc2OC)ncn1Cc1ccc(C)cc1 -22.3% [at 11 µM, 100% = signal doubled over neutral wells]
COc1ccc(CCN2C(=O)CC(Cc3ccccc3)C2=O)cc1OC (centres undefined) -9.21% [at 0.046 µM, 100% = signal doubled over neutral wells]
CCOc1cc(C2C3=C(CC(C)(C)CC3=O)Nc3n[nH]c(C)c32)ccc1O (centres undefined) -17.9% [at 0.015 µM, 100% = signal doubled over neutral wells]
c1csc(-c2nc(NCC3CCCO3)c3ccccc3n2)c1 (centres undefined) 39.8% [at 11 µM, 100% = signal doubled over neutral wells]
Cn1nnnc1Sc1ncnc2scc(-c3ccc(F)cc3)c12 -12.9% [at 0.42 µM, 100% = signal doubled over neutral wells]
NC1=NC[C@H](Cc2ccccc2)N1CCCCC1CCCCC1 -33.4% [at 11 µM, 100% = signal doubled over neutral wells]
COc1ccc(C[C@H]2CN3C(=NC[C@@H]3Cc3ccccc3)N2CCNC(=O)CCC2CCCCC2)cc1 62.1%
Cc1cc(NS(=O)(=O)c2ccc(NC(=O)C(C)Oc3ccccc3Cl)cc2)no1 (centres undefined) -22.4% [at 0.015 µM, 100% = signal doubled over neutral wells]
CCOc1ccccc1CNC(c1ccccc1)c1ccccc1 -22.9% [at 11 µM, 100% = signal doubled over neutral wells]
O=C(Nc1ncn[nH]1)c1ccc(Cl)c(Cl)c1 -14.6% [at 0.135 µM, 100% = signal doubled over neutral wells]
C/C(=N\NC(=O)CO/N=C(\C)c1cccs1)c1ccc(N)cc1 -25.9%
COc1cc2ccc(C(C)=NNC(N)=S)cc2cc1OC -23.9% [at 0.135 µM, 100% = signal doubled over neutral wells]
CC(C)CCN1C(=O)CSCC1(C)C(=O)NC(C)C (centres undefined) -10.4%
Cc1cccn2cc(CNS(=O)(=O)c3ccc4ccccc4c3)nc12 34% [at 3.8 µM, 100% = signal doubled over neutral wells]
COCCn1c(=S)[nH]c2sc3c(c2c1=O)CCCC3 -29.9% [at 11 µM, 100% = signal doubled over neutral wells]
COc1cc(CN2CCC(n3nccc3NC(=O)C3CCOC3)CC2)ccc1F (centres undefined) -11.8%
COc1ccccc1-n1cnc2sc(C)c(C)c2c1=O 29.4% [at 11 µM, 100% = signal doubled over neutral wells]
COc1ccc(S(=O)(=O)NC2CCCCC2)cc1C 14.2% [at 3.8 µM, 100% = signal doubled over neutral wells]
COc1ccc(C2N(c3ccccc3)C(=O)C2(F)F)cc1OC (centres undefined) -13.7%
COc1ccc(C(=O)OCC(=O)NC(=O)NC2CCCC2)cc1OC -7.36% [at 0.005 µM, 100% = signal doubled over neutral wells]
CCSc1nnc2ccc(-c3ccc(C)cc3)nn12 18.5% [at 0.015 µM, 100% = signal doubled over neutral wells]
O=C(COc1ccccc1)Nc1ccccc1C(=O)NC1CC1 -11.7% [at 0.046 µM, 100% = signal doubled over neutral wells]
O=C(CC(c1ccccc1)c1ccco1)N1CCOCC1 (centres undefined) 18.9% [at 1.2 µM, 100% = signal doubled over neutral wells]
CC(=O)c1c(O)c2cccc3c2n(c1=O)CCC3 -22.5% [at 0.046 µM, 100% = signal doubled over neutral wells]
Cc1ccccc1S(=O)(=O)N1CC(=O)N2[C@@H](CO)[C@H](c3ccc(C#CCC4CCCC4)cc3)[C@@H]2C1 276% [at 35 µM]
CCC(=O)Nc1cc(C(C)(C)C)ccc1C(C)=O -23.6% [at 0.135 µM, 100% = signal doubled over neutral wells]
O=C(c1cccs1)N(Cc1ccccn1)Cc1ccco1 -16.4% [at 0.015 µM, 100% = signal doubled over neutral wells]
CN1CCN(c2ccc(CNC(=O)C3(C)Cc4c(-c5ccccc5)ccnc4O3)cc2)CC1 (centres undefined) -21.2% [at 0.005 µM, 100% = signal doubled over neutral wells]
COc1ccc2c(c1)CCc1cc(C(=O)O)sc1-2 -25.3% [at 0.135 µM, 100% = signal doubled over neutral wells]
CNC(=O)c1[nH]nc2c1CCc1cc(OC)ccc1-2 -16.9% [at 0.005 µM, 100% = signal doubled over neutral wells]
